Measured values as given in PubChem BioAssay.
Calls of active or inactive are those of the source.

Legend:
[1] = small molecules captured by biotinylated probe aFSTL3 – biochemical, small-molecule microarray, fluorescence 635/667, stem cell growth factor project, primary screen (AID 1064); conditions: higher = more signal;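 also: measures binding of the biotinylated anti-FSTL3 antibody to printed compounds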
[2] = binders from COS7 lysate, DM2A8 probe, primary screen, torsin A project, cell lysate, small-molecule microarray, fluorescence 635/667 (AID 1065); conditions: higher = more signal, COS7 lysate expressing mutant human TOR1A
[3] = small molecules captured by biotinylated probe aFGF2 – biochemical, small-molecule microarray, fluorescence 635/667, stem cell growth factor project, primary screen (AID 1067); conditions: higher = more signal;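 also: measures binding of biotinylated aFGF2 protein to printed compounds on slides; z-score merges feature fluorescence and signal-to-noise across triplicate slides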
[4] = small molecules captured by biotinylated probe aFGF10 – biochemical, small-molecule microarray, fluorescence 635/667, stem cell growth factor project, primary screen (AID 1071); conditions: higher = more signal;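 also: score merges 667 nm spot intensity and signal to noise from triplicate slides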
[5] = biological target: Neurogenic locus notch homolog protein 2 (Homo sapiens) (UniProt Q04721); experiment: small molecules binding Notch2 protein – biochemical, small-molecule microarray, 635 nm fluorescence, stem cell growth factors, primary screen (AID 1073); conditions: higher = more signal
Chain of Neurogenic locus notch homolog protein 2 (Homo sapiens) (Q04721 whole entry, looked up, canonical isoform): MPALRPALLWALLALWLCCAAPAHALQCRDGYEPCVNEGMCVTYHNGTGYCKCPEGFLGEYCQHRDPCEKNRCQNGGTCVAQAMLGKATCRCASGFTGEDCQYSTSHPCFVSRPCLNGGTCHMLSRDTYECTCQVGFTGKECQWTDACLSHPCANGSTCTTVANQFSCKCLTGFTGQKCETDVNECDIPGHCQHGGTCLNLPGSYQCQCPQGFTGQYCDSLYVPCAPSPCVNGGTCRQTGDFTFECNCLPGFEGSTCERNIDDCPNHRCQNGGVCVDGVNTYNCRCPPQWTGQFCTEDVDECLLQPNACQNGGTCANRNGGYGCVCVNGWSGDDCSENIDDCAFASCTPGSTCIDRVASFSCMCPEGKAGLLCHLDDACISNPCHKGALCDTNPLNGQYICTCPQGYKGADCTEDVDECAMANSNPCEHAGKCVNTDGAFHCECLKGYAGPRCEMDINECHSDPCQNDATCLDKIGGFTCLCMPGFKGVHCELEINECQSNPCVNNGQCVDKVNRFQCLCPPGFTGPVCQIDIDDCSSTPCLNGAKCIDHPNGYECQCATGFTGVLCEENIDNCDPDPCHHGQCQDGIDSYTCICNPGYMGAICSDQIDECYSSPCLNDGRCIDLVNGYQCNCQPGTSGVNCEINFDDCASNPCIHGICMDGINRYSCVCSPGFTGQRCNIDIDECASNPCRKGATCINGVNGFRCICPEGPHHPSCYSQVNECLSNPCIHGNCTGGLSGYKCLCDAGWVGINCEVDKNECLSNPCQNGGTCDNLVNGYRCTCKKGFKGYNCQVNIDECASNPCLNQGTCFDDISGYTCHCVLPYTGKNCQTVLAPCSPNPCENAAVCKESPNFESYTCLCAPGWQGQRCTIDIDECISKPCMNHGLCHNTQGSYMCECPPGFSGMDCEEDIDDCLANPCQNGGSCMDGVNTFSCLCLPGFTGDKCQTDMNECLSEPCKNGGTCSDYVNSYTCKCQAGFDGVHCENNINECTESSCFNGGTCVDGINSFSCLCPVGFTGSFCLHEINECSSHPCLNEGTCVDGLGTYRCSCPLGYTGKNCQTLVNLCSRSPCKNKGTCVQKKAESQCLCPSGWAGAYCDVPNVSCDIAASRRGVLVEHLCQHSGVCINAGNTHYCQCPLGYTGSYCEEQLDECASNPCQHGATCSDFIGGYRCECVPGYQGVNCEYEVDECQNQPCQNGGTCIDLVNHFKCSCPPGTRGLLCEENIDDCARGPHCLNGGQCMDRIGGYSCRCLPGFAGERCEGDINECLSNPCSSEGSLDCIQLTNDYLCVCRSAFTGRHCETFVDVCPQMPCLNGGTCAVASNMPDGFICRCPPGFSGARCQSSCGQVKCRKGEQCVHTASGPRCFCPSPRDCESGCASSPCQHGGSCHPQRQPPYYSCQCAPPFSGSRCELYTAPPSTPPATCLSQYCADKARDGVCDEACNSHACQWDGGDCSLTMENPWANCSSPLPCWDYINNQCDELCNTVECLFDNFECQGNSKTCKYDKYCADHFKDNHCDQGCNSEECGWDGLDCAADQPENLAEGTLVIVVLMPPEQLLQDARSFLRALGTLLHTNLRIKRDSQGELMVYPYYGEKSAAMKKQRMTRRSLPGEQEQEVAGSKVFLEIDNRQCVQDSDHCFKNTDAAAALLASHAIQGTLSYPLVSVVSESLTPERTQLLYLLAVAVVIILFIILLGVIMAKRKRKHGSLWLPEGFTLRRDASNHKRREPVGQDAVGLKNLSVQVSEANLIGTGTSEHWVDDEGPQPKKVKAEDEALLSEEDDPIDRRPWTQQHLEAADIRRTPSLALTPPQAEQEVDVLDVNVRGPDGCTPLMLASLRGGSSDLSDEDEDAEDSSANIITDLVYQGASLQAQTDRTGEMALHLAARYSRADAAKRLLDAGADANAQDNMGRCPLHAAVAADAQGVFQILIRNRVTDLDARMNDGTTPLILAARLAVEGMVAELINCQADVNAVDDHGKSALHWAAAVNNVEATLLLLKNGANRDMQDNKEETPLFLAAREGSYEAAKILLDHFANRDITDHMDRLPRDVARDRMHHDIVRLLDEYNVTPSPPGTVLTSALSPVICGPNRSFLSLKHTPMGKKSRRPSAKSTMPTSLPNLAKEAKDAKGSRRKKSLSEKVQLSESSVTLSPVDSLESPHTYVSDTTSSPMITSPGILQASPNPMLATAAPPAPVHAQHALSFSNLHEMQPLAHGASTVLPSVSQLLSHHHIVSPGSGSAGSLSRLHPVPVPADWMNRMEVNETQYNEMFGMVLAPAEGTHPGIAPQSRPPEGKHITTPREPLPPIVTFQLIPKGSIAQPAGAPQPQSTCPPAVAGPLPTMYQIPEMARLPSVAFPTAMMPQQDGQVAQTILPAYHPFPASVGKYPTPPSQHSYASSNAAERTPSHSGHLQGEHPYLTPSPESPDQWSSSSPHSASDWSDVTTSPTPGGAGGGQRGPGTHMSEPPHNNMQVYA

[6] = biological target: Pro-neuregulin-1, membrane-bound isoform (Homo sapiens) (UniProt Q02297); experiment: small molecules binding neuregulin-1 protein – biochemical, small-molecule microarray, fluorescence 635/667, psychiatric disease protein project, primary screen (AID 1075); conditions: NRG1 binding, 635 nm fluorescence, higher = more signal;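 also: score combines 667 nm spot fluorescence with signal to noise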
Chain of Pro-neuregulin-1, membrane-bound isoform (Homo sapiens) (Q02297 whole entry, looked up, the tested form may be a part, canonical isoform): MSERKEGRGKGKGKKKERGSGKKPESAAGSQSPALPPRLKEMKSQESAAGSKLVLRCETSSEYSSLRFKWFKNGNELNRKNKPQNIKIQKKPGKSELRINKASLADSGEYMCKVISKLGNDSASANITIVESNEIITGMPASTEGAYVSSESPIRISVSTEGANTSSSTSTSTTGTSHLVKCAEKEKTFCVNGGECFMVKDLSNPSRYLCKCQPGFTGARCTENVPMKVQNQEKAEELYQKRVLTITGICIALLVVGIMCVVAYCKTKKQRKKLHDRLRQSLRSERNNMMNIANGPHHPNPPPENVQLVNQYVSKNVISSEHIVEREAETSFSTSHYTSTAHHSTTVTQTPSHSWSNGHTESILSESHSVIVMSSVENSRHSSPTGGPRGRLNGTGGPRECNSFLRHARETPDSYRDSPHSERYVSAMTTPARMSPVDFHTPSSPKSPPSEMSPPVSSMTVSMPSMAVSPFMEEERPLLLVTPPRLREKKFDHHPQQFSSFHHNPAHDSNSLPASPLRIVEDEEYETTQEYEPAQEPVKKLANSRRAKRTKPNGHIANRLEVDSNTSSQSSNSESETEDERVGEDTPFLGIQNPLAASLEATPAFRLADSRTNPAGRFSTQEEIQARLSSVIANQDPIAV

[7] = tested on: Neuregulin-1 EGF-like domain; experiment: small molecules binding NRG1 EGF domain – biochemical, small-molecule microarray, 635 nm fluorescence, primary screen (AID 1081); conditions: higher = more signal;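 also: binding of the protein to compounds printed on small-molecule microarray slides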
[8] = FRG1 expression reporter modulators in myotubes – cell-based, C2C12 myotubes, firefly/Renilla luciferase, luminescence, FRG1 inhibition for FSHD, primary screen (AID 1084); conditions: FRG1 promoter luciferase, higher = more signal, called active from +8 up or from −8 down
[9] = small molecules captured by biotinylated probe aFST – biochemical, small-molecule microarray, fluorescence 635/667, stem cell growth factor project, primary screen (AID 1086); conditions: higher = more signal;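 also: score merges 667 nm fluorescence with signal-to-noise of each printed compound spot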
[10] = binders of probe aHhip on microarray, primary screen, stem cell growth factor project, biochemical, small-molecule microarray, fluorescence 635/667 (AID 1087); conditions: higher = more signal;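 also: score merges spot fluorescence at 667nm with spot signal to noise ratio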

## COC(=O)[C@@]1(Cc2ccc(F)cc2)[C@H]2c3cc(C(=O)N4CCCC4)n(CC4CC4)c3C[C@H]2CN1C(=O)c1ccccc1
[1]
  composite z-score: 0.349
[2]
  composite z-score: 0.149
[3]
  composite z-score: 0.0274
[4]
  composite z-score: 0.427
[5]
  composite z-score: 1.72
[6]
  composite z-score: 2.05
[7]
  composite z-score: 1.06
[8]
  z-score: 0.108 (inactive)
[9]
  composite z-score: 1.61
[10]
  composite z-score: 0.0274

## CC(C)C(CO)N1C(=O)[C@@H]2[C@H]3C(=O)OCC=C[C@H]3OC23C=CCN(C(C)(C)C)C(=O)[C@@H]13 (stereo not given in full)
[1]
  composite z-score: -0.0718
[2]
  composite z-score: -0.141
[3]
  composite z-score: -0.155
[4]
  composite z-score: -0.724
[5]
  composite z-score: -0.456
[6]
  composite z-score: -0.807
[7]
  composite z-score: -1.03
[8]
  z-score: -0.221 (inactive)
[9]
  composite z-score: -0.346
[10]
  composite z-score: -0.128

## C=C[C@@H](C)[C@H](O)c1ccc(OCCO)cc1
[1]
  composite z-score: 0.684
[2]
  composite z-score: -1.91
[3]
  composite z-score: -0.182
[4]
  composite z-score: -0.84
[5]
  composite z-score: -1.67
[6]
  composite z-score: -0.0655
[7]
  composite z-score: 1.04
[8]
  z-score: 5.39 (inactive)
[9]
  composite z-score: -1.06
[10]
  composite z-score: -0.236

## C=C(COC)/C(=C/C[C@@H](OC(C)=O)c1ccc(CO)o1)c1cc(C(=O)OC)ccc1OC
[1]
  composite z-score: -0.22
[2]
  composite z-score: 0.707
[3]
  composite z-score: -0.111
[4]
  composite z-score: 0.851
[5]
  composite z-score: -0.378
[6]
  composite z-score: 1.46
[7]
  composite z-score: 1.3
[8]
  z-score: 0.435 (inactive)
[9]
  composite z-score: -0.179
[10]
  composite z-score: -0.0994

## [N-]=[N+]=Nc1ccccc1C[C@]1(C(=O)NCc2ccccc2)COC(c2ccc(OCCCO)cc2)=N1
[1]
  composite z-score: 0.191
[2]
  composite z-score: 0.666
[3]
  composite z-score: 0.113
[4]
  composite z-score: 1.27
[5]
  composite z-score: 0.777
[6]
  composite z-score: 1.24
[7]
  composite z-score: 1.21
[8]
  z-score: -1.36 (inactive)
[9]
  composite z-score: 0.892
[10]
  composite z-score: -0.207

## COCCOC(=O)N1C(=O)[C@@]2(c3cc(C#CCC(C(=O)OC)C(=O)OC)ccc31)[C@H](c1ccc(O)cc1)N1[C@H](c3ccccc3)[C@H](c3ccccc3)OC(=O)[C@H]1[C@@H]2C(=O)NC[C@H](O)c1ccccc1
[1]
  composite z-score: -0.32
[2]
  composite z-score: 0.63
[3]
  composite z-score: 0.0521
[4]
  composite z-score: 0.144
[5]
  composite z-score: 0.147
[6]
  composite z-score: 1.12
[7]
  composite z-score: 1.04
[8]
  z-score: 1.15 (inactive)
[9]
  composite z-score: 0.169
[10]
  composite z-score: 0.0749

## CCN(CC)c1ccc(N2CC=CC34O[C@@H]5C=CCCOC(=O)C5[C@H]3C(=O)N(CCO)[C@@H]4C2=O)cc1 (stereo not given in full)
[1]
  composite z-score: 0.171
[2]
  composite z-score: -0.981
[3]
  composite z-score: -0.18
[4]
  composite z-score: -0.463
[5]
  composite z-score: -0.894
[6]
  composite z-score: -0.684
[7]
  composite z-score: 1.52
[8]
  z-score: -0.329 (inactive)
[9]
  composite z-score: -0.209
[10]
  composite z-score: -0.137

## CCCCCN1CC=CC23O[C@@H]4C=CCOC(=O)[C@@H]4[C@H]2C(=O)N(CCO)[C@@H]3C1=O (stereo not given in full)
[1]
  composite z-score: 0.388
[2]
  composite z-score: 0.483
[3]
  composite z-score: -0.177
[4]
  composite z-score: 0.162
[5]
  composite z-score: -1.27
[6]
  composite z-score: 1.6
[7]
  composite z-score: 1.48
[8]
  z-score: -0.0097 (inactive)
[9]
  composite z-score: -0.455
[10]
  composite z-score: -0.199

## C=CCC(OC(C)=O)[C@@H]1[C@@H](N(Cc2cccc3ccccc23)C(=O)Cc2ccc(F)cc2)c2cc(OCCCO)ccc2N1C(=O)c1ccc(-c2ccccc2)cc1 (stereo not given in full)
[1]
  composite z-score: 0.873
[2]
  composite z-score: -0.302
[3]
  composite z-score: -0.0427
[4]
  composite z-score: -0.387
[5]
  composite z-score: -0.648
[6]
  composite z-score: -0.61
[7]
  composite z-score: -0.802
[8]
  z-score: -1.83 (inactive)
[9]
  composite z-score: 0.392
[10]
  composite z-score: -0.14

## O=C1NC(=O)C2C1C=CC(C(O)c1ccccn1)N2Nc1ccc(Cl)cc1Cl (stereo not given)
[1]
  composite z-score: -0.0358
[2]
  composite z-score: -0.0795
[3]
  composite z-score: -0.0132
[4]
  composite z-score: 0.895
[5]
  composite z-score: 1.16
[6]
  composite z-score: 1.36
[7]
  composite z-score: 0.626
[8]
  z-score: 0.362 (inactive)
[9]
  composite z-score: 0.737
[10]
  composite z-score: 0.154

## COC(=O)[C@@]1(Cc2ccc(OC)cc2)[C@H]2c3cc(C(=O)N4CCCC4)n(Cc4ccc(S(C)(=O)=O)cc4)c3C[C@H]2CN1C(=O)c1ccccc1
[1]
  composite z-score: 0.438
[2]
  composite z-score: -0.208
[3]
  composite z-score: 0.296
[4]
  composite z-score: 0.587
[5]
  composite z-score: 1.59
[6]
  composite z-score: 2.07
[7]
  composite z-score: 1.31
[8]
  z-score: 0.862 (inactive)
[9]
  composite z-score: 1.25
[10]
  composite z-score: 0.0053

## [N-]=[N+]=NC[C@H](Cc1ccccc1)NC(=O)c1ccccc1
[1]
  composite z-score: -0.259
[2]
  composite z-score: 0.2
[3]
  composite z-score: -0.107
[4]
  composite z-score: -0.168
[5]
  composite z-score: -0.0596
[6]
  composite z-score: -0.0451
[7]
  composite z-score: -0.123
[8]
  z-score: 1.43 (inactive)
[9]
  composite z-score: 0.135
[10]
  composite z-score: -0.0618

## CO[C@H]1O[C@H](CO)[C@@H](OC(=O)CCc2ccccc2)[C@H](OC(=O)c2cc3ccccc3[nH]2)[C@H]1OC(=O)c1cc2ccccc2[nH]1
[1]
  composite z-score: -0.262
[2]
  composite z-score: 0.489
[3]
  composite z-score: -0.0321
[4]
  composite z-score: 0.72
[5]
  composite z-score: 1.15
[6]
  composite z-score: 1.21
[7]
  composite z-score: 1.02
[8]
  z-score: -0.3 (inactive)
[9]
  composite z-score: 0.29
[10]
  composite z-score: 0.0596

## COC(=O)[C@@]1(Cc2ccc(OC)cc2)[C@H]2c3cc(C(=O)N4CCCC4)n(Cc4ccc(OC(F)(F)F)cc4)c3C[C@H]2CN1C(=O)c1ccccc1
[1]
  composite z-score: 0.572
[2]
  composite z-score: -1.05
[3]
  composite z-score: 0.225
[4]
  composite z-score: 0.703
[5]
  composite z-score: 1.74
[6]
  composite z-score: 1.39
[7]
  composite z-score: 0.283
[8]
  z-score: 0.612 (inactive)
[9]
  composite z-score: 1.28
[10]
  composite z-score: 0.113

## Cc1cccc([C@H]2C[C@H]3C(I)=C[C@@H]2C(=O)[C@]32CO2)c1
[1]
  composite z-score: 0.165
[2]
  composite z-score: 0.0974
[3]
  composite z-score: -0.128
[4]
  composite z-score: -0.152
[5]
  composite z-score: -0.714
[6]
  composite z-score: -0.507
[7]
  composite z-score: -0.38
[8]
  z-score: 2.56 (inactive)
[9]
  composite z-score: -0.0256
[10]
  composite z-score: -0.236

## C=CCN1C(=O)[C@@]2(O[C@@H](CCO)[C@H]([Si](C)(C)c3ccc(OC)cc3)[C@H]2C)c2cc(N3CCOC3=O)ccc21
[1]
  composite z-score: -0.0204
[2]
  composite z-score: 0.0241
[3]
  composite z-score: -0.0455
[4]
  composite z-score: 0.448
[5]
  composite z-score: 0.165
[6]
  composite z-score: 1.21
[7]
  composite z-score: 1.09
[8]
  z-score: -1.66 (inactive)
[9]
  composite z-score: 0.162
[10]
  composite z-score: -0.236

## COC(=O)C(CC#Cc1ccc2c(c1)[C@]1(C(=O)N2)[C@H](C(=O)Nc2nc3ccccc3s2)[C@H]2C(=O)O[C@H](c3ccccc3)[C@H](c3ccccc3)N2[C@@H]1c1ccc(OCCO)cc1)C(=O)OC
[1]
  composite z-score: 0.156
[2]
  composite z-score: 0.444
[3]
  composite z-score: -0.0036
[4]
  composite z-score: 1.05
[5]
  composite z-score: 1.4
[6]
  composite z-score: 1.87
[7]
  composite z-score: 1.24
[8]
  z-score: 1.9 (inactive)
[9]
  composite z-score: 0.846
[10]
  composite z-score: -0.137
